According to PubChem BioAssay AID602373 (National Center for Advancing Translational Sciences (NCATS), 2012):
Where “and” joins values, the source holds several entries; their conditions need not be identical. Equal entries are not always repeated. Results filed as inconclusive are left out. A call without a number means that no potency is given here. Calls of active or inactive are those of the source. The call rests on the fitted dose curve; in most records, active means well fitted inhibition curve with a large enough effect; inconclusive means small, poorly fitted or top-dose-only effect; inactive means no such curve, though single readings can be large or run the other way.

Test: qHTS Assay for Inhibitors of Bacillus subtilis Sfp phosphopantetheinyl transferase (PPTase): Hepg2 Assay
Conditions: HepG2 cytotoxicity counter-screen; series mostly up to 46.1 µM
Description: The covalent attachment of a phosphopantetheinyl (4'-PP) arm to a variety of synthases and other proteins is a key posttranslational protein modification. The 4'-PP is installed on the proteins post-translationally from coenzyme A (CoA) on a conserved serine residue by action of phosphopantetheinyl transferase (PPTase) enzymes. Phosphopantetheinylation is essential for synthase activity, and removal of the PPTase gene precludes natural product synthesis in microorganisms, or in the case of fatty acid biosynthesis, renders the organism unviable. PPTase enzymes belong to a distinct structural superfamily. Within bacteria, these enzymes are grouped into two classes based upon primary structure, the AcpS-Type and Sfp-Type PPTases.
Sfp-type PPTases, corresponding to an activator of surfactin production in Bacillus subtilis, are responsible for modifying type I polyketide and nonribosomal peptide synthases of prokaryotes. Sfp-type PPTases are responsible for the activation of a variety of pathogen-associated virulence factors. Among these compounds are toxins such as mycolactone from Mycobacterium ulcerans, siderophores such as vibriobactin from Vibrio cholerae or mycobactin from Mycobacterium tuberculosis, as well as the mycolic acids which form the waxy cell wall of Mycobacteria. The biosyntheses of these natural products are considered attractive targets for drug design.
In search of small molecule Sfp-PPTase inhibitors, a fluorescence quenching assay was developed for detection of Bacillus subtilis Sfp-PPTase enzymatic activity in a miniaturized high-throughput format. The consensus ybbr acceptor peptide […] was N-terminally labeled with Black Hole Quencher-2 (BHQ-2) and used in combination with rhodamine-labeled coenzyme A as a co-substrate.
Phosphopantetheinyl transfer is a process essential to cellular viability and maintenance in all forms of life. Cell-permeable and stable compounds acting as PPTase inhibitors are anticipated to be growth inhibitory agents. This assay sought to assess the toxicity of test compounds in the HepG2 hepatocarcinoma cells; a human cell line whose use additionally determines the toxicity of test article metabolites.
NIH Chemical Genomics Center [NCGC]
NIH Molecular Libraries Probe Centers Network [MLPCN]
Assay Submitter (PI): Michale Burkart, University of California, San Diego
Test compounds' toxicity was assessed by measuring cellular ATP content using a luciferase-coupled ATP quantitation assay (CellTiter-Glo; Promega, Madison, WI). In this assay, luminescent signal is proportional to amount of ATP, and thus to the number of metabolically competent cells. Briefly, Hepg2 cell suspension (5 uL, 4 x 10^5 cells/mL) was dispensed into 1,536-well tissue-culture treated white/solid bottom assay plates (Greiner Bio-One North America, Monroe, NC) using a Flying Reagent Dispenser (Aurora Discovery, Carlsbad, CA). Cells were incubated at 37 deg C for 6 hr to allow for cell attachment, followed by addition of compounds via pin tool (Kalypsys, San Diego, CA). After compound addition, plates were incubated for 48 hr at 37 deg C. At the end of the incubation period, CellTiter-Glo reagent (5 uL) was added, plates were incubated at room temperature in the dark for 30 min, and the luminescence intensity of each well was determined using a ViewLux plate reader (PerkinElmer, Shelton, CT). The positive control was 92 uM and 41 uM of tetra-N-Octylammonium bromide, and the negative control was DMSO.

Row | SMILES | Potency
1 | CCN1CCN(C(=S)c2ccc(O)cc2)CC1 | inactive
2 | Cc1cc(C)nc(NC(=S)N2CCN(c3ccc4cn(C)nc4c3)CC2)c1 | inactive
3 | Cc1cc(C)nc(NC(=S)N2CCN(S(=O)(=O)c3cccc(C(F)(F)F)c3)CC2)c1 | inactive
4 | Cc1cc(C)nc(NC(=S)N2CCN(c3ccc(C(=O)O)cc3)CC2)c1 | inactive
5 | FC(F)(F)c1cc(N2CCN(C(=S)Nc3cc(Cl)ccn3)CC2)cc(C(F)(F)F)c1 | 15.8 µM (active)
6 | COc1cc(NC(=S)N2CCN(c3cccc(C(F)(F)F)c3)CC2)nc2ccccc12 | inactive
7 | FC(F)(F)c1cccc(N2CCN(C(=S)Nc3cc(C(F)(F)F)ccn3)CC2)c1 | 19.9 µM (active)
8 | Cc1ccnc(NC(=S)N2CCNCC2)c1 | inactive
9 | FC(F)(F)c1cnc(N2CCN(C(=S)Nc3cc(Cl)ccn3)CC2)c(Cl)c1 | inactive
10 | Cc1ccnc(NC(=S)N2CCN(c3ccc(Br)cc3)CC2)c1 | inactive
11 | Cc1cc(C)nc(Nc2nnc(N3CCN(c4cccc(C(F)(F)F)c4)CC3)s2)c1 | inactive
12 | Cc1cc(C)nc(NC(=S)N2CCN(c3cnc4nccn4c3)CC2)c1 | inactive
13 | Cc1cc(C)nc(NC(=S)N2CCN(c3nccc4ccccc34)CC2)c1 | inactive
14 | Cc1cc(C)nc(NC(=C(C#N)C#N)N2CCN(c3cccc(C(F)(F)F)c3)CC2)c1 | inactive
15 | Cc1ccnc(N(C)C(=S)N2CCN(c3cccc(C(F)(F)F)c3)CC2)c1 | inactive
16 | Cc1ccnc(NC(=S)N2CCN(c3ccc(N)cc3)CC2)c1 | inactive
17 | Cc1ccnc(NC(=S)NCCN(C)c2cccc(C(F)(F)F)c2)c1 | inactive
18 | COc1ccc(N2CCN(C(=S)Nc3cc(C)ccn3)CC2)cc1 | inactive
19 | Cc1cc(C)nc(NC(=S)N2CCN(c3ccc4nonc4c3)CC2)c1 | inactive

Row | SMILES | Potency
20 | COc1cccc(NC(=S)N2CCN(c3cccc(C(F)(F)F)n3)CC2)n1 | inactive
21 | COc1ccnc(NC(=S)N2CCN(c3ncc(C(F)(F)F)cc3Cl)CC2)c1 | inactive
22 | Cc1ccnc(NC(=S)NC2CCN(c3cccc(C(F)(F)F)c3)CC2)c1 | inactive
23 | FC(F)(F)c1cccc(N2CCN(C(=S)Nc3ncnc4ccccc34)CC2)c1 | inactive
24 | Cc1cc(C)nc(NC(=S)N2CCN(c3ncccc3Cl)CC2)c1 | inactive
25 | Cc1cc(C)nc(NC(=S)N2CCN(c3ccccn3)CC2)c1 | inactive
26 | Cc1cc(NC(=S)N2CCN(c3cccc(C(F)(F)F)c3)CC2)nc2ccccc12 | inactive
27 | Cc1cc(C)nc(NC(=S)N2CCN(c3ncccc3C#N)CC2)c1 | inactive
28 | S=C(Nc1cc(Cl)ccn1)N1CCN(c2ccc(Cl)cc2Cl)CC1 | inactive
29 | Cc1cc(C)nc(NC(=S)N2CCN(c3ccc(NS(C)(=O)=O)nn3)CC2)c1 | inactive
30 | Cc1ccnc(NC(=S)N2CCN(c3cccc(C(F)(F)F)c3)CC2)c1 | 28.1 µM (active) and 9.96 µM (active) and 25 µM (active)
31 | Cc1cc(C)nc(NC(=S)N2CCN(c3cc(C(F)(F)F)nc4ccc(C(F)(F)F)cc34)CC2)c1 | inactive
32 | COc1cccc(NC(=S)N2CCN(c3ccc(Cl)cc3Cl)CC2)n1 | inactive
33 | Cc1ccnc(NC(=S)N2CCN(c3ccc(Cl)c(Cl)c3)CC2)c1 | 28.1 µM (active)
34 | Cc1cc(C)nc(NC(=S)N2CCN(c3ccc(C(F)(F)F)cc3[N+](=O)[O-])CC2)c1 | inactive
35 | Cc1cc(C)nc(NC(=S)N2CCN(c3nc4ccccc4s3)CC2)c1 | inactive
36 | Cc1cc(C)nc(NC(=S)N2CCN(Cc3c(F)cccc3Cl)CC2)c1 | inactive
37 | COc1ccnc(NC(=S)N2CCN(c3ccc(Cl)cc3Cl)CC2)c1 | inactive
